For 24 molecules, Euclidean distance results are on record in the supplement of paper PMC10127200.

Counter-ions that a name gives are not always drawn.

Assay in all cases: Euclidean distance of Cell Painting phenotypic profile (signed KS, 77 features) to DMSO centroid (dimensionless distance); 5 or 10 uM (library dependent); higher = stronger phenotypic change vs DMSO (phenoactivity)
Holding throughout (conditions): 48 h

In one assay the test system is 786-O. A digest of the protocol: (§1)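 Stained cells were imaged confocally at 20X with 9 fields per well, after 48 h of exposure to library compounds at 10 or 5 uM (set by library; 0.1% DMSO final). The cells were five cancer lines and a healthy fibroblast line. From the images, Harmony extracted 77 features, each expressed as a signed Kolmogorov-Smirnov statistic relative to same-plate vehicle wells. Phenoactivity is measured as Euclidean distance to the median vehicle profile, using plate-position-corrected, correlation-weighted profiles averaged across replicates at the top dose.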

The next assay concerns A549. A digest of the protocol: as §1
Another assay concerns DU145. A digest of the protocol: as §1
The next assay relates to FB. A digest of the protocol:
as §1

Another assay has as its system HEPG2. A digest of the protocol: as §1
For a further assay, the system named is OVCAR4. A digest of the protocol:
as §1

With `CC(C)C[C@H](NC(=O)CNC(=O)[C@H](Cc1ccc(O)cc1)NC(=O)[C@H](CO)NC(=O)[C@H](Cc1c[nH]c2ccccc12)NC(=O)[C@H](Cc1cnc[nH]1)NC(=O)[C@@H]1CCC(=O)N1)C(=O)N[C@@H](CCCNC(=N)N)C(=O)N1CCC[C@H]1C(=O)NCC(N)=O` [Gonadorelin Acetate], the Euclidean distance with 786-O is 1.59; in the assay with A549 it was 1.23; with DU145, 0.611; in the assay on FB, 1.19; in the assay on HEPG2, 0.828; in the assay on OVCAR4 it was 1.22.

Regarding `CC(C)Nc1cccnc1N1CCN(C(=O)c2cc3cc(NS(C)(=O)=O)ccc3[nH]2)CC1` [Delavirdine (mesylate)], the Euclidean distance in the assay with 786-O amounted to 1.18; with A549, 0.811; with DU145, 2.31; in the assay on FB, 1.56; with HEPG2 it was 0.607; in the assay on OVCAR4 it was 1.51.

Turning to `CC12CC3CC(C)(C1)CC(N)(C3)C2` [Memantine HCl], the Euclidean distance in the assay with 786-O was found to be 1.1; with A549 it was 0.654; with DU145, 1.66; in the assay on FB, 1.03; in the assay with HEPG2 it was 1.95; with OVCAR4, 1.51.

For the molecule `CN1CCCN=C1/C=C/c1cccc(O)c1` [Oxantel Pamoate], the Euclidean distance is 0.869 in the assay on 786-O; 0.907 in the assay with A549; 0.598 in the assay with DU145; 0.7 with FB; 0.882 in the assay with HEPG2; 0.824 in the assay with OVCAR4.

For `COc1ccc(CNc2nc(N3CCC[C@H]3CO)ncc2C(=O)NCc2ncccn2)cc1Cl` [Avanafil], the Euclidean distance in the assay on 786-O was determined as 1.22; in the assay with A549 it was 0.789; in the assay on DU145 it was 1.12; with FB, 0.94; in the assay with HEPG2 it was 0.764; in the assay on OVCAR4 it was 1.44.

Regarding `O=C(c1ccc(OCCN2CCCCC2)cc1)c1c(-c2ccc(O)cc2)sc2cc(O)ccc12` [Raloxifene], the Euclidean distance was 2.37 in the assay on 786-O; 2.49 in the assay on A549; 2.15 with DU145; 2.23 with FB; 2.54 in the assay with HEPG2; 2.52 with OVCAR4.

Turning to `Nc1nccc2c1ncn2C1C=C(CO)C(O)C1O` (centres undefined) [3-Deazaneplanocin A (DZNeP)], the Euclidean distance is 2.28 in the assay with 786-O; 1.27 in the assay on A549; 1.19 with DU145; 2.71 in the assay on FB; 1.23 in the assay on HEPG2; 1.72 in the assay with OVCAR4.

As to `CCC[C@@H](C=O)NC(=O)[C@H](CC(C)C)NC(=O)[C@H](CC(C)C)NC(=O)OCc1ccccc1`, the Euclidean distance in the assay with 786-O was found to be 5.22; in the assay on A549 it was 4.01; in the assay on DU145 it was 5.17; in the assay with FB, 4.63; in the assay with HEPG2, 4.52; in the assay on OVCAR4 it was 5.15.

In the case of `N[C@@H](Cc1cc(I)c(Oc2ccc(O)c(I)c2)c(I)c1)C(=O)O` [Liothyronine Sodium], the Euclidean distance in the assay with 786-O was 0.896; in the assay with A549 it was 0.796; in the assay with DU145, 0.838; with FB, 1.56; with HEPG2, 1.41; in the assay with OVCAR4 it was 0.927.

For the molecule `CC(/C=C1\SC(=S)N(CC(=O)O)C1=O)=C\c1ccccc1` [Epalrestat], the Euclidean distance in the assay with 786-O amounted to 1.29; in the assay with A549, 1.2; in the assay on DU145 it was 0.915; with FB, 1.45; in the assay with HEPG2, 0.723; with OVCAR4, 0.848.

As to `CCN1C(=O)C=CC1=O` [N-Ethylmaleimide (NEM)], the Euclidean distance turned out to be 3.6 with 786-O; 1.27 in the assay on A549; 1.23 with DU145; 1.58 with FB; 0.6 in the assay on HEPG2; 1.06 in the assay on OVCAR4.

Consider `CN(C)CC[C@H](CSc1ccccc1)Nc1ccc(S(=O)(=O)NC(=O)c2ccc(N3CCN(Cc4ccccc4-c4ccc(Cl)cc4)CC3)cc2)cc1[N+](=O)[O-]`, for which the Euclidean distance is 0.812 in the assay on 786-O; 2.83 in the assay with A549; 1.36 in the assay with DU145; 0.853 in the assay on FB; 0.522 in the assay with HEPG2; 1.01 with OVCAR4.

Regarding `CCCCCCc1ccc(O)cc1O` [Hexylresorcinol], the Euclidean distance with 786-O was 1.35; with A549, 0.943; with DU145, 0.978; with FB it was 0.936; in the assay with HEPG2, 1.32; with OVCAR4, 1.16.

`COc1ccc(-c2ccc3cc(C(=O)O)ccc3c2)cc1C12CC3CC(CC(C3)C1)C2` [Adapalene]: the Euclidean distance is 1.76 in the assay on 786-O; 2.58 in the assay on A549; 1.39 in the assay with DU145; 2.18 in the assay on FB; 1.73 in the assay on HEPG2; 2.03 with OVCAR4.

For the molecule `CCOC(=O)C1=C[C@@H](OC(CC)CC)[C@H](NC(C)=O)[C@@H](N)C1` [Oseltamivir phosphate], the Euclidean distance was 0.628 with 786-O; 0.678 in the assay with A549; 0.967 in the assay on DU145; 1.19 in the assay with FB; 0.883 in the assay on HEPG2; 1.1 with OVCAR4.

Consider `CO[C@@H]1[C@@H](O[C@@H]2O[C@H](C)[C@@H](O[C@H]3C[C@@](C)(O)[C@@H](OC(=O)CC(C)C)[C@H](C)O3)[C@H](N(C)C)[C@H]2O)[C@@H](CC=O)C[C@@H](C)[C@@H](O)/C=C/C=C/C[C@@H](C)OC(=O)C[C@H]1O` [Kitasamycin], for which the Euclidean distance in the assay on 786-O amounted to 0.871; in the assay on A549, 1.1; in the assay on DU145 it was 1.49; in the assay on FB, 0.973; in the assay on HEPG2, 0.78; in the assay with OVCAR4, 0.761.

Turning to `CC(C)(Oc1ccc(C(=O)c2ccc(Cl)cc2)cc1)C(=O)O` [Choline Fenofibrate], the Euclidean distance worked out at 0.954 with 786-O; 0.724 in the assay with A549; 0.985 in the assay on DU145; 1.28 in the assay on FB; 0.32 in the assay with HEPG2; 0.848 in the assay on OVCAR4.

Consider `Cn1cnc2c1c(=O)[nH]c(=O)n2C` [Theobromine], for which the Euclidean distance was found to be 0.718 in the assay with 786-O; 0.658 in the assay on A549; 0.727 in the assay on DU145; 0.792 in the assay on FB; 1.77 in the assay on HEPG2; 0.9 in the assay with OVCAR4.

In the case of `CN1CCC(=C2c3ccccc3CCc3sccc32)CC1` [Pizotifen Malate], the Euclidean distance in the assay with 786-O came out at 1.65; with A549, 1.87; with DU145, 2.14; in the assay on FB, 2.2; with HEPG2 it was 1.73; in the assay on OVCAR4 it was 1.29.

Turning to `CCNC(=O)[C@@H]1CCCN1C(=O)[C@H](CCCN=C(N)N)NC(=O)[C@H](CC(C)C)NC(=O)[C@@H](C)NC(=O)[C@H](Cc1ccc(O)cc1)NC(=O)[C@H](CO)NC(=O)[C@H](Cc1c[nH]c2ccccc12)NC(=O)[C@H](Cc1cnc[nH]1)NC(=O)[C@@H]1CCC(=O)N1` [Alarelin Acetate], the Euclidean distance with 786-O worked out at 0.728; in the assay with A549, 1.38; with DU145, 0.974; in the assay with FB it was 2.05; with HEPG2, 1.87; in the assay with OVCAR4, 1.24.

In the case of `CO[C@H]1C[C@@H]2CC[C@@H](C)[C@@](O)(O2)C(=O)C(=O)N2CCCC[C@H]2C(=O)O[C@H]([C@H](C)C[C@@H]2CC[C@@H](OP(C)(C)=O)[C@H](OC)C2)CC(=O)[C@H](C)/C=C(\C)[C@@H](O)[C@@H](OC)C(=O)[C@H](C)C[C@H](C)/C=C/C=C/C=C/1C` [Ridaforolimus (Deforolimus. MK-8669)], the Euclidean distance in the assay with 786-O came out at 2.74; in the assay with A549, 1.98; in the assay on DU145, 1.3; with FB, 2.88; in the assay with HEPG2 it was 1.37; with OVCAR4, 2.04.

On to `CNNCc1ccc(C(=O)NC(C)C)cc1` [Procarbazine HCl], for which the Euclidean distance in the assay on 786-O is 1.36; with A549 it was 0.988; with DU145 it was 1.23; in the assay on FB it was 1.25; in the assay with HEPG2, 0.885; in the assay on OVCAR4, 0.933.

With `NCCc1c[nH]cn1` [Histamine], the Euclidean distance came out at 1.05 in the assay on 786-O; 1.15 in the assay on A549; 1.33 in the assay on DU145; 1.24 in the assay with FB; 1.08 in the assay with HEPG2; 1.27 with OVCAR4.

In the case of `CC[C@H]1OC(=O)[C@H](C)[C@@H](O[C@H]2C[C@@](C)(OC)[C@@H](O)[C@H](C)O2)[C@H](C)[C@@H](O[C@@H]2O[C@H](C)C[C@H](N(C)C)[C@H]2O)[C@](C)(O)C[C@@H](C)/C(=N\OCOCCOC)[C@H](C)[C@@H](O)[C@]1(C)O` [Roxithromycin], the Euclidean distance in the assay with 786-O came to 1.03; in the assay on A549, 0.649; with DU145, 0.699; in the assay on FB it was 1.1; in the assay on HEPG2 it was 0.654; in the assay with OVCAR4, 1.42.
